Sfp PPTase inh – Sfp phosphopantetheinyl transferase inhibition; Biochemical Sfp PPTase activity, qHTS; Potency, µM, actives largely listed as inhibitors; hit rate 3.5% among 310,000;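 also: the enzyme is Sfp with the accession as filed and its product quenches rhodamine fluorescence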
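Step 1, compound plus 15 nM Sfp-PPTase, 15 min, room temperature. Step 2, add rhodamine-CoA (5 uM) and BHQ-2-YbbR (12.5 uM). Step 3, read 525/598 nm fluorescence at 0 and 30 min.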
G9a inh – blocks human histone lysine methyltransferase G9a. G9a H3K9 monomethylation, AlphaScreen, 2 h. Q96KQ7. Potency, µM (top dose mostly 102 µM), hits mostly inhibitors. hit rate 8.8% among 350,000; also: nearly all actives have a fitted effect of over 75% in size
Target sequence (Q96KQ7 913-1193 limits assumed): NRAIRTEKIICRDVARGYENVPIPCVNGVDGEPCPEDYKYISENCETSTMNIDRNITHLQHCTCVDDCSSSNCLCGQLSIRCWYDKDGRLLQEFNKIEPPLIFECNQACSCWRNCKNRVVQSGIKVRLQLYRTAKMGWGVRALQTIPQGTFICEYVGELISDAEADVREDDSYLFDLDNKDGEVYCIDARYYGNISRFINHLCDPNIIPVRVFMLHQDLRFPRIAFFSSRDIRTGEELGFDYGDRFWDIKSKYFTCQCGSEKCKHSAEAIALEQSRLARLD
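G9a (20 nM) was preincubated 15 min with compound, then reacted 2 h at room temperature with 500 nM biotin-H3K9 peptide and 20 µM SAM. Monomethyl-H3K9 detected by AlphaScreen using anti-H3K9me1 antibody.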
BAZ2B block – inhibitors of human BAZ2B bromodomain. Potency, µM (highest dose often 114 µM), actives largely listed as inhibitors. hit rate 4.4% among 360,000. Q9UIF8. AID 504333. AlphaScreen BAZ2B-H3K14Ac peptide displacement; also: nearly all actives have a fitted effect of over 60% in size
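AlphaScreen displacement: compounds (up to 110uM) incubated 30 min at room temperature with a preformed 50 nM BAZ2B/50 nM biotinylated H3K14Ac peptide complex in PBS pH 7.4 with Tween-20. Donor and acceptor beads at 10 ug/mL final added, 20 min light-protected before reading.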
HP1b binding inh – blocks HP1-beta chromodomain binding to methylated histone tails | AlphaScreen HP1-beta / biotin-H3K9me3 peptide binding | Potency, µM (top dose mostly 114 µM), hits mostly inhibitors | hit rate 0.56% among 390,000; also: nearly all actives have a fitted effect of over 70% in size
Target sequence (P83916 whole entry, looked up): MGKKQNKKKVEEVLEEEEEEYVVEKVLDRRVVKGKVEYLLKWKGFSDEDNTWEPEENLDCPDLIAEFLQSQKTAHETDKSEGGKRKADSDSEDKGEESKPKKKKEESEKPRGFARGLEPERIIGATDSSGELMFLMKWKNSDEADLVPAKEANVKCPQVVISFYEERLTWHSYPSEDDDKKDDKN
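HP1-beta protein (50 nM final) preincubated 30 min at room temperature with biotinylated H3(1-18)K9me3 peptide (50 nM) in PBS pH 7.4, 0.01% Tween-20, then compound added for 30 min. AlphaScreen streptavidin donor/nickel chelate acceptor beads (10 ug/mL final), 30 min dark, luminescence read.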
JMJD2A Tudor – JMJD2A Tudor domain (human) inhibition. AlphaScreen JMJD2A-Tudor / H3K4me3 peptide binding. Potency, µM (top dose mostly 114 µM), actives largely listed as inhibitors. hit rate 4.4% among 390,000. AID 504339; also: nearly all actives have a fitted effect of over 50% in size
Of the large screens only hits and unclear results are named; the others gave an inactive call. Shown are actives, neighbours in structure and some others; about 12% of the full set was active somewhere. Calls follow the shape of the dose curve; as a rule, active = well fitted curve in the direction sought with a large enough effect; inconclusive = small, poorly fitted or top-dose-only effect, or another doubt; inactive = no such curve, though single readings can be large; an effect the other way counts as inactive or inconclusive.

CCOC(=O)C1CCCN(c2nc3c(S(=O)(=O)c4ccc(CC)cc4)nnn3c3ccsc23)C1 (stereo not given)	none (no result: Sfp PPTase inh)
CN(C)CCCNC(=O)C[C@H]1C[C@H](C(=O)N2CCCCC2)[C@@]2(CCc3ccccc3)c3[nH]c4cc(-c5ccco5)ccc4c3CCN2C1=O	HP1b binding inh inconclusive, JMJD2A Tudor 50µM (no result: Sfp PPTase inh, G9a inh, BAZ2B block)
CN(Cc1nc2ccccc2c(=O)[nH]1)C(=O)COc1ccccc1Cc1ccccc1	none (no result: Sfp PPTase inh)
O=C(CNc1cc(S(=O)(=O)N2CCOCC2)ccc1N1CCCC1)N1CCc2ccccc21	G9a inh 35.5µM, BAZ2B block inconclusive, JMJD2A Tudor inconclusive
CCCCNC(=O)CC1N=C2c3ccccc3N=C(SCC(=O)Nc3ccccc3OC)N2C1=O (stereo not given)	none
CCOC(=O)c1ccc(N2C(=O)C=CC2=O)cc1	Sfp PPTase inh 3.5µM, G9a inh inconclusive, BAZ2B block inconclusive, HP1b binding inh 20µM, JMJD2A Tudor 22µM
O=C(CNCc1ccc(Cl)cc1)N1CCc2ccccc2C1	BAZ2B block inconclusive, JMJD2A Tudor 22µM
Cc1ccc(C)c(N2CCN(S(=O)(=O)c3c(C)[nH]c(C)c3C(=O)N3CCCCC3)CC2)c1	none
O=C(O)CSC(=S)N1CCCCC1	none
CCn1c(CNC(=O)c2ccc(OC)c(OC)c2)nnc1SCC(=O)c1ccc(OC)cc1	G9a inh 11.2µM
CCNC(=S)N1CCN(CC)CC1	G9a inh 25µM, BAZ2B block 56µM, HP1b binding inh inconclusive, JMJD2A Tudor 3.2µM
O=c1[nH]c(/C=C\c2ccc(O)cc2)nc(O)c1[N+](=O)[O-]	G9a inh 70.8µM
NC(=O)COn1c(SCC(N)=O)nc2ccccc2c1=O	none (no result: G9a inh)
O=C(c1ccncc1)N1CCC2(CC1)CCN(c1ccc(-c3ccccc3)cc1)CC2	none (no result: BAZ2B block, HP1b binding inh, JMJD2A Tudor)
COc1ccc(CCN(Cc2ccccn2)C(=S)Nc2ccccc2Cl)cc1OC	none
COC(=O)c1ccccc1NC(=O)NC1CC1	none
O=C(Nc1ccc(F)cc1)c1nc[nH]c1C(=O)O	BAZ2B block 4.47µM, JMJD2A Tudor 10µM
S=c1[nH]nc(COc2ccc(Cl)cc2)n1-c1ccc(Cl)cc1	BAZ2B block inconclusive, JMJD2A Tudor inconclusive
COc1ccc(C2(N3CCN(c4cccc(C)c4C)CC3)C(=O)c3ccccc3C2=O)cc1	none (no result: Sfp PPTase inh)
CCOC(=O)c1c(NC(=O)c2ccc(S(=O)(=O)N3CCOCC3)cc2)sc2c1CCN(C)C2	G9a inh 50µM, BAZ2B block inconclusive
CCC1CCCCN1C(=O)CSc1nc(N)cc(=O)[nH]1 (stereo not given)	none
Cc1cc(CN2CCCC(CNC(=O)c3ccc(F)cc3)C2)cc(C)c1O (stereo not given)	G9a inh 79.4µM
O=c1nc(-c2ccccc2Cl)c2cc(F)ccc2[nH]1	none
COc1ccc(NC(=O)COC(=O)CCCc2c[nH]c3ccccc23)cc1	G9a inh inconclusive, BAZ2B block 50µM
CCn1c2c(c(C)cc1=O)C(=O)CC(C)(C)C2	none
CCOc1ccccc1N1CSC2=C(C#N)C(c3c(OC)ccc4ccccc34)CC(=O)N2C1 (stereo not given)	Sfp PPTase inh 3.16µM, G9a inh 0.562µM, BAZ2B block 50.1µM, HP1b binding inh inconclusive, JMJD2A Tudor 35.5µM
O=C(N/N=C/c1cc([N+](=O)[O-])ccc1O)c1ccc(COc2ccc3c(c2)CCC3)o1	BAZ2B block 45µM, HP1b binding inh inconclusive, JMJD2A Tudor inconclusive (no result: G9a inh)
COc1ccc(C(=O)Nc2nnc(C3=COCCO3)o2)cc1	BAZ2B block 16µM, JMJD2A Tudor 40µM
CC(C)c1ccc(C2Sc3ccccc3NC3=C2C(=O)c2ccccc23)cc1 (stereo not given)	G9a inh inconclusive, BAZ2B block 8.9µM, HP1b binding inh inconclusive, JMJD2A Tudor 11µM (no result: Sfp PPTase inh)
COc1cccc(N=Cc2c[nH][nH]c2=O)c1	JMJD2A Tudor 56µM (no result: G9a inh)
CC1=C/C(=C\c2ccc3c(c2)OCO3)C(=O)S1	G9a inh 25µM, BAZ2B block inconclusive, JMJD2A Tudor inconclusive
Clc1ccc(-c2nnnn2-c2ccc(Cl)cc2)cc1	none
Fc1ccccc1Cn1c2[n+](c3ccc(C(F)(F)F)cc31)CCCCC2	Sfp PPTase inh inconclusive, G9a inh inconclusive, JMJD2A Tudor inconclusive (no result: BAZ2B block)
Nc1c(C(=O)N2CCCC2)sc2nc3c(cc12)CCCCCC3	Sfp PPTase inh 56µM, G9a inh inconclusive
Cc1cccc(N2CC(C(=O)Nc3ccc(S(=O)(=O)NCC4CCCO4)cc3)CC2=O)c1C (stereo not given)	none

Bioassay records from PubChem.
